An excerpt weighted towards active compounds, which were near 10% of everything screened.
NPR1 antag – antagonists of human natriuretic peptide receptor Npr1; HEK293 hNpr1 GloSensor cGMP, ANP-stimulated luminescence; Potency, µM (top dose mostly 46.3 µM), actives largely listed as inhibitors; 1.6% of 76,000 active; AID 1347048; calls by dose curve; also: nearly all actives have a fitted effect of over 60% in size
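Compound pre-incubated 30 min at room temperature on GloSensor-loaded HEK293 cells stably carrying hNpr1 and the pGS-40F cGMP biosensor. Stimulation uses hNppA at 0.1 nM final; luminescence is taken at baseline and 20 min post-agonist.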
GPT2 inh – inhibitors of human GPT2 alanine aminotransferase. Q8TD30. Recombinant GPT2, coupled pyruvate oxidase/HRP Amplex Red fluorescence. Potency, µM (top dose mostly 57.7 µM), actives largely listed as inhibitors. 0.25% of 100,000 active; also: nearly all actives have a fitted effect of over 60% in size
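Fluorescence of coupled pyruvate oxidase/HRP/Amplex Red system (50uM Amplex, 30 min, dark) reports pyruvate formed by GPT2. Enzyme reaction: 10ng/uL GPT2, 2mM L-alanine, 250uM a-KG, 30 min room temperature, pH 7.5; 50uM AOA control.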
HEK293 tox – HEK 293 cell cytotoxicity. AID 1345083. HEK 293 viability, ATP luminescence (CellTiter-Glo), 48-72 h. 6.6% of 94,000 active. Potency, µM (highest dose often 115 µM), hits mostly inhibitors; also: nearly all actives have a fitted effect of over 60% in size
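qHTS cytotoxicity; HEK 293, 250 cells/well; compound pinned; 48 or 72 hr, 37 degree Celsius, 5% CO2, 95% humidity; CellTiter-Glo, 10 min RT; luminescence (ATP).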
Luciferase inh – Photinus pyralis luciferase inhibition; P08659; purified P. pyralis luciferase, luminescence, biochemical; Potency, µM (titrated, usually from 115 µM), most hits filed as inhibitors; 2.5% of 76,000 active; also: nearly all actives have a fitted effect of over 65% in size
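Cell-free enzyme assay, 10nM P. pyralis luciferase, luciferin and ATP each at 10uM. Inhibition profiled over a 6-point titration, read as luminescence.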
3T3 cytotox – cytotoxic compounds in NIH 3T3 cells | NIH 3T3 viability, CellTiter-Glo ATP luminescence, 48-72 h | Potency, µM (top dose mostly 96.7 µM), usual class: inhibitors | 4.3% of 94,000 active | AID 1345082; also: nearly all actives have a fitted effect of over 55% in size
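First NIH 3T3 cells are plated at 400 cells/well; next compound is pinned in; then plates incubate 48 or 72 hr at 37 °C; finally CellTiter-Glo is added and luminescence read after 10 min.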
Large screens that a line does not name were inactive; ! = a repeat was not active. Unless noted, calls follow the shape of the dose curve; as a rule, active = well fitted curve in the direction sought with a large enough effect; inconclusive = small, poorly fitted or top-dose-only effect, or another doubt; inactive = no such curve, though single readings can be large; an effect the other way counts as inactive or inconclusive.

Cc1ccc(C(=O)NC2CCN(c3ccnc4ccnn34)C2)cc1 (configuration not stated)	HEK293 tox 63µM, 3T3 cytotox inconclusive (no result: NPR1 antag, Luciferase inh)
O=C(CC1CCOC2(CCN(C(=O)c3cccs3)CC2)C1)N1CCCC1 (configuration not stated)	none (no result: NPR1 antag, Luciferase inh)
Cc1nc(-c2cccc(Cl)c2)n(Cc2nc(-c3ccc(OC(C)C)cc3)oc2C)c(=O)c1CCO	none
O=C(CN1C(=O)COc2ccc(C(=O)COc3cccc(F)c3)cc21)NCc1ccc2c(c1)OCO2	none
O=C(NCCc1nc(-c2ccccc2)cs1)c1ccc2nccn2c1	HEK293 tox 40µM, 3T3 cytotox inconclusive
O=C(c1ccncc1)N1CCN(C(=O)c2nnn3c2COC(c2ccc(Cl)cc2)C3)CC1 (configuration not stated)	none
CN1CC2CN(S(=O)(=O)c3cccc4nsnc34)CC(C1)O2	none (no result: NPR1 antag, Luciferase inh)
O=C(c1nc(-c2ccc(F)cc2)c2ccccn12)N1CCOCC1	HEK293 tox 112µM
Cc1ccc(-c2cccc(CN3CCCC3C(=O)NCc3cccs3)c2)cc1Cl (configuration not stated)	HEK293 tox 35µM, 3T3 cytotox 16µM (no result: NPR1 antag, GPT2 inh, Luciferase inh)
Cn1c([C@H]2CCN(Cc3ccc(Cl)cc3)C2)nc2ccccc21	NPR1 antag inconclusive, HEK293 tox inconclusive, 3T3 cytotox 100µM
COc1ccc(-c2cc(N3CCCC(NC(=O)c4sccc4C)C3)n[nH]2)cc1 (configuration not stated)	HEK293 tox inconclusive, Luciferase inh 25µM
CCCC(=O)N1CCC(Oc2cnc3c(ccn3-c3cncnc3)c2)CC1	HEK293 tox inconclusive, 3T3 cytotox 10µM
O=C(NCc1ccc(Cl)cc1)C1Cn2cccc2C(=O)N1Cc1cccnc1 (configuration not stated)	none
CC(C)C(=O)N1CCN(c2nccc(Nc3ccccc3Cl)n2)CC1	HEK293 tox 40µM, 3T3 cytotox inconclusive (no result: NPR1 antag, Luciferase inh)
CC(C)CC(=O)N1CCCC(c2nc(C3CCOCC3)no2)C1 (configuration not stated)	none
CCCS(=O)(=O)N1CCC(c2nc(CCOc3ccc(F)cc3)no2)C1 (configuration not stated)	HEK293 tox inconclusive
COC(=O)CNC(=O)c1nc(-c2cccc(C(F)(F)F)c2)c2ccccn12	GPT2 inh inconclusive, HEK293 tox inconclusive, 3T3 cytotox inconclusive
CCOC(=O)c1cccc(NC(=O)N2CC[C@@H](CC(=O)NCCSC)[C@@H](CC)C2)c1	3T3 cytotox inconclusive
COc1ccc(C(=O)Nc2cc(-c3ccncc3)nn2-c2ccccc2)cc1	HEK293 tox inconclusive, 3T3 cytotox inconclusive (no result: NPR1 antag, Luciferase inh)
CCC1(C(=O)NCc2ccc(C(C)C)cc2)CCCCC(=O)N1 (configuration not stated)	HEK293 tox inconclusive
O=C(NC1CCN(Cc2cccc(-c3cccs3)c2)CC1)c1ccccc1	HEK293 tox 35µM! (no result: NPR1 antag, Luciferase inh)
CCOC(=O)[C@@H]1CN(C(=O)NC2CCCC2)[C@H]2c3ccc(OC)cc3O[C@@H]12	HEK293 tox 50µM, 3T3 cytotox inconclusive (no result: NPR1 antag, GPT2 inh, Luciferase inh)
COCc1noc([C@@H]2CC(F)(F)CN2C(=O)CC(C)(C)C)n1	HEK293 tox inconclusive
CCCN(C)c1nccnc1OC1CCN(C(=O)C(C)C)C1 (configuration not stated)	Luciferase inh 22µM, 3T3 cytotox inconclusive
O=C(N[C@H]1CC[C@H](Nc2nccc(-c3cccnc3)n2)C1)c1ccc(O)cc1	HEK293 tox inconclusive, 3T3 cytotox inconclusive
COCCN1Cc2ccc(NCC(C)C)nc2C(C)(C(=O)Nc2ccccc2)C1 (configuration not stated)	HEK293 tox inconclusive, 3T3 cytotox inconclusive
COc1cccc(-c2cc(C3CCN(C(=O)Nc4cc(C)ccc4C)CC3)[nH]n2)c1	HEK293 tox inconclusive, 3T3 cytotox inconclusive
O=C(NC1CCN(Cc2cccc(-c3cccs3)c2)CC1)C1CCCC1	none (no result: NPR1 antag, Luciferase inh)
COc1ccc(Nc2ccnc(N3CCC(C(=O)N(C)C)CC3)n2)cc1	HEK293 tox inconclusive (no result: NPR1 antag, Luciferase inh)
O=C(NCC1CCCO1)c1cc(-c2ccccc2F)cc2c1OCCN2Cc1cccnc1 (configuration not stated)	HEK293 tox inconclusive, 3T3 cytotox inconclusive
C=CCNC(=O)C(NC(=O)c1ccccc1)C1CCN(C(=O)c2ccccc2C)CC1 (configuration not stated)	none
O=C(Nc1ccccn1)[C@@H]1C[C@@H](c2ccc(F)cc2)N(Cc2ccccc2)C1	NPR1 antag inconclusive, HEK293 tox inconclusive, 3T3 cytotox inconclusive
CCC(CC)C(=O)N1CCC(Oc2nccnc2N(C)C)C1 (configuration not stated)	HEK293 tox inconclusive, Luciferase inh 35µM
CN(C)c1ccc(CN2CC[C@H](c3nc4c(C(N)=O)cccc4[nH]3)C2)cc1	NPR1 antag inconclusive, HEK293 tox 71µM, 3T3 cytotox 100µM
CC(C)(C)c1ccc(-c2cc(C[C@H]3CNCC[C@H]3CC(=O)Nc3nccs3)no2)cc1	HEK293 tox inconclusive, 3T3 cytotox 8.9µM
CCC(C)NC(=O)N1CC(Oc2ccccc2-c2nc(-c3ccccc3)no2)C1 (configuration not stated)	HEK293 tox inconclusive, Luciferase inh inconclusive, 3T3 cytotox 35µM
CCc1nc2nccc(-c3ccsc3)n2n1	HEK293 tox inconclusive
O=C(NCc1ccc(Cl)cc1)c1c[nH]c2ncccc12	HEK293 tox inconclusive, Luciferase inh 28µM, 3T3 cytotox inconclusive
COc1cccc(N2C(=O)NC(=NC3CCCCC3)C23CCCN(CCC(C)C)C3)c1 (configuration not stated)	HEK293 tox 40µM, 3T3 cytotox inconclusive (no result: NPR1 antag, Luciferase inh)
Cc1ccc(-n2nc(C)c([C@@H]3C=C[C@@H](NC(=O)c4cccs4)C3)c2C)cc1Cl	HEK293 tox inconclusive, Luciferase inh 25µM, 3T3 cytotox inconclusive
Cc1cc(C)c(CN2CCC(n3cc(C(C)(C)N)nn3)CC2)c(C)c1	HEK293 tox inconclusive, 3T3 cytotox 79µM
COc1cccc(-c2nc3cc4c(cc3cc2CN2CCSCC2)OCO4)c1OC	HEK293 tox 22µM, 3T3 cytotox inconclusive
Cc1cc(=O)n(CC(=O)Nc2c(C)cccc2C)c(N(C)Cc2ccccc2)n1	3T3 cytotox inconclusive
O=C1COc2ccc(OCc3ccccc3)nc2CN1CCOc1ccccc1	NPR1 antag inconclusive, HEK293 tox 89µM, 3T3 cytotox inconclusive
Cc1noc(C)c1-c1cc2cc(C(C)C)oc2c(NCc2cccnc2)n1	HEK293 tox inconclusive, 3T3 cytotox inconclusive
Cc1cc(=O)n(CC(=O)Nc2ccc(Br)cc2)c(N2CCc3ccccc3C2)n1	HEK293 tox 89µM, 3T3 cytotox inconclusive
Cc1cccc(NC(=O)Nc2ccc(C)n(CC(=O)NC(C)C)c2=O)c1	HEK293 tox inconclusive, Luciferase inh 7.1µM
CC(C)CC(C)NC(=O)c1noc(-c2ccc[nH]c2=O)n1 (configuration not stated)	none
COCc1nc(C2CC(NC(=O)c3c(F)ccc(C)c3Cl)C2)cc(=O)[nH]1 (configuration not stated)	none

Screening results as filed in PubChem.
